What all share (conditions): primary human HUVEC with PBMC; actives raise or lower the signal
Experiment [1] can be described thus: BSK_LPS_PGE2: BioMAP Diversity Plus: LPS Assay for Prostaglandin E2 (PGE2) Biomarker Activity (AID 2283082). The method in brief:
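PGE2 release measured by ELISA in an LPS-activated co-culture of human umbilical vein endothelial cells and peripheral blood mononuclear cells, read at 24 h post-dosing. DMSO served as baseline for bidirectional curve fitting.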

Read-out in experiment [2]: Macrophage colony-stimulating factor (MCSF), CSF1 (gene 1435)
As to the kind of experiment: BSK_LPS_MCSF: BioMAP Diversity Plus: LPS Assay for Macrophage colony-stimulating factor (MCSF) Biomarker Activity (AID 2283083). In short, it runs like this: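 ELISA readout of M-CSF after 24 h compound exposure in a human endothelial/PBMC co-culture. Activity, in either direction, is fitted relative to DMSO vehicle.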

Read-out in experiment [3]: Tissue Factor, F3 (gene 2152)
As to the kind of experiment: BSK_LPS_TissueFactor: BioMAP Diversity Plus: LPS Assay for Tissue Factor Biomarker Activity (AID 2283084). The method in brief:
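ELISA signal for cell-surface Tissue Factor (CD142) was read 24 h after compound dosing of an LPS-stimulated human endothelial–PBMC primary co-culture. Gain or loss of signal was scored relative to DMSO.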

Read-out in experiment [4]: Tumor necrosis factor (Homo sapiens) (UniProt P01375)
As to the kind of experiment: BSK_LPS_TNFa: BioMAP Diversity Plus: LPS Assay for Tumour Necrosis Factor alpha (TNFa) Biomarker Activity (AID 2283085).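 For AC50: TNFa protein level quantified by ELISA in the co-culture.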 The method in brief: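 TNFa was quantified by ELISA in LPS-activated co-cultures of human endothelial cells and PBMC, 24 h post-dosing. Both increases and decreases versus DMSO were fitted.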

Read-out in experiment [5]: Vascular cell adhesion molecule 1 (VCAM1), VCAM1 (gene 7412)
Briefly: BSK_LPS_VCAM1: BioMAP Diversity Plus: LPS Assay for Vascular cell adhesion molecule 1 (VCAM1) Biomarker Activity (AID 2283086). The method in brief: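 VCAM-1 quantified by ELISA in an LPS-activated co-culture of human endothelial cells and peripheral blood mononuclear cells, read 24 h post-treatment. Fitted in both directions versus DMSO; parallel SRB staining flags overt cytotoxicity.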

Read-out in experiment [6]: CD38, CD38 (gene 952)
Briefly: BSK_SAg_CD38: BioMAP Diversity Plus: SAg Assay for CD38 Biomarker Activity (AID 2283087). In short, it runs like this: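 CD38 quantified by ELISA (fluorescence) in a superantigen-activated endothelial cell–PBMC co-culture at 24 h post-dose. Activity fitted in both directions relative to DMSO; parallel SRB and Alamar Blue cytotoxicity read-outs.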

Read-out in experiment [7]: CD69, CD69 (gene 969)
Briefly: BSK_SAg_CD69: BioMAP Diversity Plus: SAg Assay for CD69 Biomarker Activity (AID 2283089). In short, it runs like this: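 Primary human vascular co-culture (umbilical vein endothelium with peripheral blood mononuclear cells) exposed to test chemical for 24 h. CD69 levels quantified by fluorescence ELISA; DMSO served as negative control for bidirectional fitting.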

Read-out in experiment [8]: Monocyte Chemoattractant Protein-1 (MCP1), CCL2 (gene 6347)
Briefly: BSK_SAg_MCP1: BioMAP Diversity Plus: SAg Assay for Monocyte Chemoattractant Protein-1 (MCP1) Biomarker Activity (AID 2283090). The method in brief:
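Values derive from bidirectional fitting of ELISA-measured MCP1 against DMSO controls. Readings were taken 24 h after dosing human vascular endothelial cells co-cultured with peripheral blood mononuclear cells under superantigen stimulation.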

Read-out in experiment [9]: E-selectin (Homo sapiens) (UniProt P16581)
As to the kind of experiment: BSK_SAg_Eselectin: BioMAP Diversity Plus: SAg Assay for Eselectin Biomarker Activity (AID 2283091). In short, it runs like this: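 Co-culture: HUVEC + PBMC. Dose compound; 24 h. ELISA for E-selectin. Bidirectional fit vs DMSO.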

Read-out in experiment [10]: CD40, CD40 (gene 958)
As to the kind of experiment: BSK_SAg_CD40: BioMAP Diversity Plus: SAg Assay for CD40 Biomarker Activity (AID 2283088). In short, it runs like this: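 Compounds were dosed onto a human primary endothelial–PBMC co-culture, and after 24 h CD40 was quantified by ELISA using a fluorescence signal. Activity in either direction was fitted relative to DMSO.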

Consider 10 compounds from PubChem BioAssay (EPA / NIEHS).

Active and inactive are the calls of the source. Rule for the calls: active = hit-call score of the fitted dose curve at least 0.9, where 1 is the maximum; inactive = score below 0.9.

In general, AC50 refers to the concentration giving half of the maximal activity seen.

Tumor necrosis factor (Homo sapiens), sequence (P01375 whole entry, looked up): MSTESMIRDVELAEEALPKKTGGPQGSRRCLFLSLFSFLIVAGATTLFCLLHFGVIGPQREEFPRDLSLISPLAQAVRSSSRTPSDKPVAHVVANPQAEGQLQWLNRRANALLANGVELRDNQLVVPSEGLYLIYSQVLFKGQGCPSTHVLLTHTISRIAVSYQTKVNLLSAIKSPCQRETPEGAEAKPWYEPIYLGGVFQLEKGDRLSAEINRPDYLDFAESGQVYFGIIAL
E-selectin (Homo sapiens), sequence (P16581 whole entry, looked up): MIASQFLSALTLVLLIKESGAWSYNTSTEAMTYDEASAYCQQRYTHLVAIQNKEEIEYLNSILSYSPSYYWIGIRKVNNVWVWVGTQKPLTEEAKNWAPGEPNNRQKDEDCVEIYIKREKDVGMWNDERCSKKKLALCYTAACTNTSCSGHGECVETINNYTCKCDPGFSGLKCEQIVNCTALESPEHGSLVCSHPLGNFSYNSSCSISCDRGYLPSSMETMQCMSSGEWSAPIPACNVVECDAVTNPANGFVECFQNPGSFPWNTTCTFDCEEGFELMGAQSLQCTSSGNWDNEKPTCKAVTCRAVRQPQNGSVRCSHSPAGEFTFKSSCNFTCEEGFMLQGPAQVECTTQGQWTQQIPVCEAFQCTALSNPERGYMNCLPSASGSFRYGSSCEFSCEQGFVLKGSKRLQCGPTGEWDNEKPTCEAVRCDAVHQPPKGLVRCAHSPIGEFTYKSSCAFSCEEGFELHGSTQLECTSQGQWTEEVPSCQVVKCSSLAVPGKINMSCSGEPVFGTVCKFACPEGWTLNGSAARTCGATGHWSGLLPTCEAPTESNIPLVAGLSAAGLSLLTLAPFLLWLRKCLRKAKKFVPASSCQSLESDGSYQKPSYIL

Regarding `CN(C)C(=O)NC1(c2ccccc2)CCN(CC[C@@]2(c3ccc(F)c(F)c3)CN(C(=O)c3ccccc3)CCO2)CC1`, the result in experiment [1], in experiment [2], in experiment [3], in experiment [4], in experiment [5] and in experiment [6] was inactive. The result in experiment [7], in experiment [8] and in experiment [9] was inactive.
As for `N[C@@H](Cc1c[nH]c2ccccc12)C(=O)O`, the outcome in experiment [1], in experiment [2], in experiment [3], in [4], in experiment [5] and in [6] was inactive. Moreover, the result in experiment [7], in [8] and in [9] was inactive.
For `CCCCCCCC(=O)OC`, the result in experiment [1], in experiment [2], in [3], in experiment [4], in [5] and in experiment [6] was inactive. Further, the outcome in experiment [10], in experiment [7], in [8] and in experiment [9] was inactive.
As for `CCC(C)N(C)C(=O)c1cc2ccccc2c(-c2ccccc2Cl)n1` (stereo not drawn), the outcome in experiment [1], in [2], in [3], in [4], in experiment [5] and in [6] was inactive. For the same compound, the outcome in experiment [10], in experiment [7], in experiment [8] and in experiment [9] was inactive.
Regarding `O=C1O[C@H]([C@H](O)CO)C(O)=C1O`, the outcome in experiment [1], in [2], in experiment [3], in experiment [4], in experiment [5] and in experiment [6] was inactive. For the same compound, the result in experiment [10], in [7], in [8] and in experiment [9] was inactive.
Consider `O=C(Oc1ccccc1)c1cccc(C(=O)Oc2ccccc2)c1`, for which the outcome in experiment [1], in experiment [2], in experiment [3], in experiment [4], in experiment [5] and in [6] was inactive. Moreover, the result in experiment [10], in [7], in experiment [8] and in experiment [9] was inactive.
For the compound `CCCCC(CC)COP(=O)(OCC(CC)CCCC)OCC(CC)CCCC` (stereo not drawn), the outcome in [1], in experiment [2], in experiment [3], in experiment [5], in experiment [6] and in [10] was inactive. Moreover, the result in [7], in experiment [8] and in [9] was inactive. Besides, the AC50 in experiment [4] is 5.46 µM (active).
With `O=C(O)c1[nH]n(-c2ccc(S(=O)(=O)O)cc2)c(=O)c1N=Nc1ccc(S(=O)(=O)O)cc1`, the result in experiment [1], in [2], in experiment [3], in experiment [4], in [5] and in experiment [6] was inactive. The result in experiment [10], in [7], in [8] and in experiment [9] was inactive.
Regarding `C#CC(O)C(CC)CCCC` (stereo not drawn), the result in [1], in experiment [2], in [3], in experiment [4], in experiment [5] and in experiment [6] was inactive. For the same compound, the result in [10], in [7], in [8] and in [9] was inactive.
For `O=C1c2c(O)cccc2Cc2cccc(O)c21`, the outcome in [1], in [2], in [3], in experiment [4], in [5] and in [6] was inactive. Besides, the outcome in experiment [10], in experiment [7], in experiment [8] and in [9] was inactive.
